According to PubChem BioAssay (Tox21):
Results filed as inconclusive are left out. Where a call stands in place of a potency, no number is given. The source made the active and inactive calls. Unless noted, calls follow the shape of the dose curve; as a rule, active = well fitted curve in the direction sought with a large enough effect in the repeat runs; inconclusive = weak or mixed curves; inactive = no such curve, though single readings can be large; an effect the other way counts as inactive or inconclusive.

How the values were obtained:
[1] = qHTS assay to identify small molecule that activate the aryl hydrocarbon receptor (AhR) signaling pathway - cell viability counter screen (AID 743086); also: nearly all actives have a fitted effect of over 45% in size; also: potency is read from the fitted curve at half-maximal effect
In short: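 Cytotoxicity counter screen: CellTiter-Fluor signal (30 min, 37 C) in 4000 HepG2 cells/well carrying the DRE-luciferase reporter, following 24 h compound exposure at 37 C.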

[2] = qHTS assay to identify small molecule antagonists of the peroxisome proliferator-activated receptor gamma (PPARg) signaling pathway - cell viability counter screen (AID 743194); also: nearly all actives have a fitted effect of over 55% in size
In short: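 Viability was measured as CellTiter-Glo luminescence in GeneBLAzer PPARg UAS-bla HEK293H cells. These cells had been exposed 17 h at 37 C to compounds together with rosiglitazone at 50 nM final, with the beta-lactamase readout taken in the same wells.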

[3] = qHTS assay for small molecule agonists of the antioxidant response element (ARE) signaling pathway - cell viability counter screen (AID 743203; calls by dose curve; also: nearly all actives have a fitted effect of over 55% in size; also: potency is read from the fitted curve at half-maximal effect)
In short: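 ATP content via CellTiter-Glo luminescence served as the viability measure. Cells: ARE-bla HepG2, 2,000 per well. Exposure: 16 hrs, 37C/5% CO2.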

[4] = qHTS assay for small molecule activators of the heat shock response signaling pathway - cell viability counter screen (AID 743209); also: nearly all actives have a fitted effect of over 50% in size
In short: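 Compounds dissolved in DMSO were added to overnight-plated HSE-bla HeLa cells and left 5 h at 37 C. Cell viability was quantified by luminescence using CellTiter-Glo.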

[5] = qHTS assay for small molecule activators of the heat shock response signaling pathway (AID 743210; active = well fitted activation curve with a large enough effect in the signal ratio in the repeat runs, with a control signal flat, not every such curve was filed as active; the % refers to the signal ratio; also: series mostly up to about 63 µM)
In short: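 Compound exposure lasted 5 h at 37 C in HeLa cells carrying a heat-shock-element-driven beta-lactamase reporter. Read-out: fluorescence intensity after 2.5 h room-temperature loading with LiveBLAzer B/G FRET substrate.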

[6] = qHTS assay to identify small molecule agonists of the peroxisome proliferator-activated receptor delta (PPARd) signaling pathway - cell viability counter screen (AID 743211); also: nearly all actives have a fitted effect of over 55% in size
In short: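 Tox21 library compounds, delivered in DMSO, were incubated 17 h with PPARd-bla HEK293H cells; cytotoxicity was taken from CellTiter-Glo luminescence read 30 min after reagent addition.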

[7] = qHTS assay to identify small molecule antagonists of the peroxisome proliferator-activated receptor delta (PPARd) signaling pathway - cell viability counter screen (AID 743213); also: nearly all actives have a fitted effect of over 50% in size
In short: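 PPARd-bla HEK293H cells (3000/well) got compound plus 300 nM L165041 agonist for 17 h at 37 C. Viability in the same wells came from CellTiter-Glo luminescence after 30 min at room temperature.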

[8] = qHTS assay to identify small molecule agonists of the farnesoid-X-receptor (FXR) signaling pathway - cell viability counter screen (AID 743218); also: nearly all actives have a fitted effect of over 45% in size
In short: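 Quantitative HTS counter screen measuring ATP-based viability via CellTiter-Glo luminescence in HEK 293T cells carrying a UAS-driven beta-lactamase reporter, after 16 h compound exposure at 37 C.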

[9] = target: Vitamin D3 receptor (Homo sapiens) (UniProt P11473); test: qHTS assay to identify small molecule agonists of the vitamin D receptor (VDR) signaling pathway (AID 743222; calls by dose curve)
In short: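 Tox21 cell reporter format: VDR-bla line, 16 h compound exposure in 5% CO2 at 37C, then fluorescence intensity after 2 h with LiveBLAzer B/G FRET substrate.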

[10] = qHTS assay to identify small molecule antagonists of the farnesoid-X-receptor (FXR) signaling pathway - cell viability counter screen (AID 743221; active = well fitted cell-killing curve with a large enough effect in the repeat runs, not every such curve was filed as active; also: nearly all actives have a fitted effect of over 50% in size)
In short: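 Cytotoxicity is taken from ATP luminescence (CellTiter-Glo, 30 min, room temperature) in FXR-bla HEK 293T cells previously incubated 16 h at 37 C with compound and chenodeoxycholic acid at 50 uM final.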

[11] = target: Peroxisome proliferator-activated receptor delta (Homo sapiens) (UniProt Q03181); test: qHTS assay to identify small molecule antagonists of the peroxisome proliferator-activated receptor delta (PPARd) signaling pathway (AID 743215; active = well fitted inhibition curve with a large enough effect in the signal ratio in the repeat runs, not every such curve was filed as active; the % refers to the signal ratio;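 also: cells stimulated with agonist L165041 at 300 nM final during compound exposure; series mostly up to about 62 µM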)
In short: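 Here, a reporter line (HEK293H, beta-lactamase under a UAS) measures PPARd signaling. Compounds are tested against agonist L165041 at 300 nM final concentration over 17 h at 37 C, with fluorescence read after substrate.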

[12] = target: Peroxisome proliferator-activated receptor delta (Homo sapiens) (UniProt Q03181); test: qHTS assay to identify small molecule agonists of the peroxisome proliferator-activated receptor delta (PPARd) signaling pathway (AID 743212; calls by dose curve;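 also: HEK293H cells with PPARd UAS beta-lactamase reporter GeneBLAzer system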)
In short: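 Beta-lactamase reporter readout: a ratiometric FRET signal from the LiveBLAzer substrate after 2 h at room temperature. Compound exposure at 37 °C in PPARδ-bla HEK293H cells driven by an upstream activator sequence.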

[13] = target: Bile acid receptor (Homo sapiens) (UniProt Q96RI1); test: qHTS assay to identify small molecule antagonists of the farnesoid-X-receptor (FXR) signaling pathway (AID 743217; active = well fitted inhibition curve with a large enough effect in the signal ratio in the repeat runs, not every such curve was filed as active; the % refers to the signal ratio)
In short: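 Test compounds are pin-transferred onto FXR-bla HEK 293T cells, then chenodeoxycholic acid is added at 50 uM final. After 16 h at 37 °C, LiveBLAzer B/G substrate is applied for 2 h at room temperature and fluorescence read.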

[14] = target: Bile acid receptor (Homo sapiens) (UniProt Q96RI1); test: qHTS assay to identify small molecule agonists of the farnesoid-X-receptor (FXR) signaling pathway (AID 743220; active = well fitted activation curve with a large enough effect in the signal ratio in the repeat runs, not every such curve was filed as active; the % refers to the signal ratio)
In short: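 FXR-UAS-bla HEK 293T cells carrying a UAS-driven beta-lactamase reporter were plated for 5 h at 37C/5% CO2, then exposed to DMSO-dissolved Tox21 10K compounds for 16 h at 37C. A LiveBLAzer B/G FRET substrate was loaded for 2 h at room temperature before fluorescence reading.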

Sequence of Peroxisome proliferator-activated receptor delta (Homo sapiens) (Q03181 whole entry, looked up): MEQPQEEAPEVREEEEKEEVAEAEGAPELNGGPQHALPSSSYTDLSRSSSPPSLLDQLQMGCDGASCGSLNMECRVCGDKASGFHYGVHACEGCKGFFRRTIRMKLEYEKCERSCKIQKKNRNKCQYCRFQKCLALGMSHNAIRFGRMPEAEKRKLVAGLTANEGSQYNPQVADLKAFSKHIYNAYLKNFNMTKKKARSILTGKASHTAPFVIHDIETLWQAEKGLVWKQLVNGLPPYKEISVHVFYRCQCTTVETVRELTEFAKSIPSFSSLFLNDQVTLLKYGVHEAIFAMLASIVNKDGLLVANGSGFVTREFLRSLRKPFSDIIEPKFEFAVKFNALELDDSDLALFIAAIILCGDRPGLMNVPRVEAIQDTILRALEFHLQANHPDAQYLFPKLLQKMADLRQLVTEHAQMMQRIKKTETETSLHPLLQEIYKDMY
Sequence of Vitamin D3 receptor (Homo sapiens) (P11473 whole entry, looked up): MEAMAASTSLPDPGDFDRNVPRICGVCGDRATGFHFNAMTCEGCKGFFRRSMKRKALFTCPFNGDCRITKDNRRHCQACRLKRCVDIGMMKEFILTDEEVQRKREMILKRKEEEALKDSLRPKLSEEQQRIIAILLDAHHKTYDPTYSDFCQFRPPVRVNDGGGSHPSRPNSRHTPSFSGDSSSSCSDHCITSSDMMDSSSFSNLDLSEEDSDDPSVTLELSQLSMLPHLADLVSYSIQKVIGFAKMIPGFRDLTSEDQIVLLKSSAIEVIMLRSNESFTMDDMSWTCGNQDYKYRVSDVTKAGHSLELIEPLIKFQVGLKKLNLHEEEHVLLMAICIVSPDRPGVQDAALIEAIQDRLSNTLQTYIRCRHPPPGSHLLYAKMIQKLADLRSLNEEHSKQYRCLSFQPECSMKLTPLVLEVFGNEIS
Sequence of Bile acid receptor (Homo sapiens) (Q96RI1 whole entry, looked up): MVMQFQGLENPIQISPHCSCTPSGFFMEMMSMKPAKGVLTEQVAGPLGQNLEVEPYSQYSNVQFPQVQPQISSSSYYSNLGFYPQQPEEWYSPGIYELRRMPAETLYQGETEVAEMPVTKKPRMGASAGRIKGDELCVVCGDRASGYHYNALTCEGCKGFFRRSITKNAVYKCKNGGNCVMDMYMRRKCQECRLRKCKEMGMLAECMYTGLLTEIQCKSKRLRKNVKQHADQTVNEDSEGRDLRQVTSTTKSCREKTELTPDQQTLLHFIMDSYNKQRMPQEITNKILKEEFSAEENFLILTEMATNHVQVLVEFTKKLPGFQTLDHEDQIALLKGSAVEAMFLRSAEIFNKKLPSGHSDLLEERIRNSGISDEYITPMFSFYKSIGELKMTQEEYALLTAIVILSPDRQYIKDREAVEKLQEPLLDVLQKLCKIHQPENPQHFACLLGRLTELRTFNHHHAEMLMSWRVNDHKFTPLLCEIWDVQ

Row | SMILES | Potency [1] | Potency [2] | Potency [3] | Potency [4] | Potency [5] | Potency [6] | Potency [7] | Potency [8] | Potency [9] | Potency [10] | Potency [11] | Potency [12] | Potency [13] | Potency [14]
1 | CC(C)O.CC(C)O.CCOC(=O)/C=C(\C)O.CCOC(=O)/C=C(\C)O.[Ti] | inactive | inactive | inactive | inactive | inactive | inactive | inactive | inactive | inactive |  |  |  |  | 
2 | Cc1ccccc1S(=O)(=O)O |  | inactive | inactive | inactive | inactive | inactive | inactive | inactive |  | inactive |  |  |  | 
3 | CCc1cc(C2=C(C(=O)O)N(c3ccccc3C(F)(F)F)S(=O)(=O)c3ccccc32)cc2c1OCO2 | 21.4 µM (active) | inactive | 6.04 µM (active) | inactive | inactive | inactive |  |  |  | inactive | inactive |  |  | 
4 | CCC(C)c1cc(C(C)(C)C)c(O)c(C(C)(C)C)c1 (stereo not drawn) | inactive | inactive | inactive |  |  |  | inactive |  | inactive |  | inactive |  |  | 
5 | O=C(O)c1nc(Cl)c(Cl)c(Cl)c1Cl | inactive | inactive | inactive | inactive | inactive | inactive |  | inactive |  | inactive | inactive | inactive |  | 
6 | CC1=CCCC(C)(C)C12CCC(C)O2 (stereo not drawn) |  |  | inactive | inactive | inactive | inactive | inactive |  |  |  |  |  | inactive | inactive
